The values below come from PubChem BioAssay AID2642 (Johns Hopkins Ion Channel Center, 2010).

In all, about 310,000 compounds went through this assay and about 3,900 (1.3%) were called active.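 The calls were made as follows: active = compounds whose thallium flux B-score, printed positive for inhibition, exceeds three library SD while starting fluorescence stays within three; inactive = the rest.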 The entries come from a sample that favours actives as a whole.

Chain of Potassium voltage-gated channel subfamily KQT member 1 (Homo sapiens) (P51787 whole entry, looked up): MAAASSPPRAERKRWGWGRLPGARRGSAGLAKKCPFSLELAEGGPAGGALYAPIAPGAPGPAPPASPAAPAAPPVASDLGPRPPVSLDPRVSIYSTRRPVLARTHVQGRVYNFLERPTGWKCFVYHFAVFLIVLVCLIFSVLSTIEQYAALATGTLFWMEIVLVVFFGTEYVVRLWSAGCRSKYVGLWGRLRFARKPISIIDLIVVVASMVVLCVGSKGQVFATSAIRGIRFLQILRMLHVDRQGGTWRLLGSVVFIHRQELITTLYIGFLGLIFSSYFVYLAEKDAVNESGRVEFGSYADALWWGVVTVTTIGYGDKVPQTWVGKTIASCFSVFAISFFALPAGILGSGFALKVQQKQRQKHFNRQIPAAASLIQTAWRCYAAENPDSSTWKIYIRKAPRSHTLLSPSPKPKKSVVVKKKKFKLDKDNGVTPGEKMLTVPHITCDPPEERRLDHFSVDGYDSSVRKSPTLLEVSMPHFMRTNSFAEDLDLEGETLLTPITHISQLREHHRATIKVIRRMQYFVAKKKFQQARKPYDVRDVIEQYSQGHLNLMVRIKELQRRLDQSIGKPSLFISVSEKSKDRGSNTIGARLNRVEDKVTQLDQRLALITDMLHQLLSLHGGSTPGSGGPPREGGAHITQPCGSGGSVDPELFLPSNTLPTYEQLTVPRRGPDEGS

This assay has as its target Potassium voltage-gated channel subfamily KQT member 1 (Homo sapiens) (UniProt P51787). As to the kind of experiment: KCNQ1 potassium current blockers – cell-based, thallium flux, high-throughput, primary screen (AID 2642).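 Also: channel opened by potassium depolarization with thallium stimulus after 20 min compound exposure.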 To be noted: CHO-K1 KCNQ1, FluxOR thallium flux fluorescence, at 10 µM; active compounds read high.
Regarding `CN(C)c1ccc(/C=N\S(=O)(=O)c2ccccc2)cc1`, the B-score result was “inactive”.

On to `Cc1ccccc1CCNC(=O)C1CCC(=O)N(Cc2ccc(Cl)cc2)C1` (stereo not drawn), for which the B-score result was “inactive”.

For `Cc1ccc(-c2csc(NC(=O)C3=COCCO3)n2)cc1C`, the B-score is 12 (active).

Take `COC(=O)CN1C(=O)[C@H]2[C@@H](/C=C/c3ccccc3)N3C(=O)CN(Cc4ccccc4)C(=O)[C@@]3(Cc3ccccc3)[C@H]2C1=O`: the B-score entry is “inactive”.

As to `CC1(C(=O)O)CCC(C(=O)Nc2ccc(Cl)c(Cl)c2)C1(C)C` (stereo not drawn), the B-score result was “inactive”.

Consider `O=C(CSc1ncn[nH]1)N/N=C/c1ccc(F)cc1`, for which the B-score result was “inactive”.

Turning to `CC(C)CN(Cc1c(O)ccc2c(=O)c(-c3ccccc3)coc12)CC(C)C`, the B-score result was “inactive”.

`CCOC(=O)C1=C(C)Nc2sc(C(=O)c3ccc(Br)cc3)c(N)c2C1c1ccc(C(=O)OC)cc1` (stereo not drawn): the B-score was 8 (active).

For the compound `CC1(C)Cc2c(cnn2-c2cccc(F)c2)C(NC(=O)c2cc[n+]([O-])cc2)C1` (stereo not drawn), the B-score entry was “inactive”.

In the case of `Cc1cc(Cl)ccc1OCCCC(=O)Nc1cccc(-n2cnnn2)c1`, the B-score result was “inactive”.

Regarding `O=[N+]([O-])c1ccc(O)c(/C=N/Nc2ccccc2[N+](=O)[O-])c1`, the B-score was 9 (active).

Turning to `COc1ccc(Cl)cc1NC(=O)NCC1CCN(Cc2ccccc2F)CC1`, the B-score entry was “inactive”.

Take `CC(=O)Nc1c2c(nn1-c1cccc(C)c1)CSC2`: the B-score result was “inactive”.

As for `COCc1cc(C)n(CC(=O)NCC2CCCO2)c(=O)c1C#N` (stereo not drawn), the B-score is 6 (active).

As for `COc1cccc(NC(=O)[C@H](Cc2c[nH]c3ccccc23)NC(=O)[C@@H]2Cc3ccccc3CN2)c1`, the B-score entry is “inactive”.

Take `COc1cc2c3c(c1)/C(=C1/SC(=S)NC1=O)C(=O)N3C(C)(C)C=C2C`: the B-score result was “inactive”.

Turning to `CCOC(=O)C1CCN(C(=O)C2CCN(S(=O)(=O)CC)CC2)CC1`, the B-score result was “inactive”.

For `COCCN1C2=C(COC(C)(C)C2)C(=S)NC1c1ccccc1` (stereo not drawn), the B-score result is “inactive”.

For the compound `CCCN1CNC(=S)N(CCc2ccccc2)C1`, the B-score entry is “inactive”.

On to `CCCCc1ccc(NC(=O)NCc2cccnc2)cc1`, for which the B-score entry was “inactive”.

In the case of `Cn1nc(-c2ccccc2)c(CO)c1Sc1ccccc1`, the B-score entry was “inactive”.

Take `CC(C)[C@H](NC(=O)N1CCn2c1nc1ccccc12)C(=O)NCCc1ccccc1`: the B-score entry was “inactive”.

Consider `N#Cc1ccc(C(=O)Nc2nc(-c3cccs3)c(C(=O)C(F)(F)F)s2)cc1`, for which the B-score entry is “inactive”.

As to `CN(C)/C=C(/C(=O)c1ccc(F)cc1)S(=O)(=O)c1ccc(F)cc1`, the B-score result was “inactive”.

Take `Cc1cccc(-n2cc(CN3CCN(C(=O)c4ncn[nH]4)CC3)c(-c3cccc(F)c3)n2)c1`: the B-score is 10 (active).

Turning to `O=C(NCCCN1CCCCC1)C1CC(=O)N(CCc2ccccc2)C1` (stereo not drawn), the B-score result was “inactive”.

Take `O=C(Nc1cccc(Cl)c1)c1cc(S(=O)(=O)N2CCCCC2)c[nH]1`: the B-score result was “inactive”.

As for `CCOc1ccc(CN(Cc2ccco2)S(=O)(=O)c2ccc(-n3cnnn3)c(OC)c2)cc1`, the B-score result was “inactive”.
